Results as given in PubChem BioAssay AID1863 (Southern Research Specialized Biocontainment Screening …, 2009).
Hit rate of the full screen: of about 300,000 compounds, about 480 (0.16%) were called active.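 How the source made its calls: active means inhibition over 29.93%, a cutoff 3 SD above the screen mean, later confirmed by dose response; inconclusive means inhibition over 29.93% but no dose response follow-up; inactive means inhibition at most 29.93% or unconfirmed.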 These entries were drawn from the full list. Entries with a potency or affinity are not part of this list.

Assay: inhibitors of PhoP regulon expression, primary screen, Salmonella Typhimurium, GFP reporter (AID 1863);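 further: 0% = low Mg2+ inducing control and 100% = high Mg2+ repressing control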
Settings: S. Typhimurium PhoP-regulated promoter GFP reporter, 4 h; at 50 µM; stronger effect = higher value

inhibition, inactive:
CCc1sc(C(=O)Nc2cccnc2)cc1Br -5.61%
COc1ccc2[nH]cc(CCNC(=O)c3ccc4ccccc4n3)c2c1 -0.1%
CCC(=O)N1CCc2cc(Br)cc(S(=O)(=O)N3CCC(C(=O)NC(C)C)CC3)c21 3.79%
CNc1cc(CSC)nc(SCc2ccc(Cl)c(Cl)c2)n1 -2.03%
O=C(c1ccc2ncsc2c1)N1CCCCC1 0.96%
O=C(O)CCSc1nc2ccccc2n1Cc1ccccc1 -0.57%
NC(=O)CN(c1ccc([N+](=O)[O-])cc1)S(=O)(=O)c1ccccc1 10%
CN(C)C(=O)/C(C#N)=C\c1cc(Br)c(Sc2ccc(Cl)cc2)o1 2.32%
Cc1nc2c(C)cccn2c(=O)c1NC(=O)c1ccco1 6.47%
CCNC(=O)CN1C(=O)NC2(CCOc3ccccc32)C1=O (configuration not stated) -2.64%
CCn1cc(C(=O)NCc2cccc(F)c2)c(=O)c2cc(F)c(N3CCN(C(=O)c4ccco4)CC3)cc21 12.3%
CCn1cc(C(=O)O)c(=O)c2cnc(N3CCN(C(=S)NC(=O)c4ccc(Cl)cc4)CC3)nc21 30.7%
CCn1cc(C(=O)O)c(=O)c2cnc(N3CCN(C(=S)NC(=O)c4ccccc4)CC3)nc21 18.2%
CCn1cc(C(=O)N/N=C(/C)c2ccc(F)cc2)c(=O)c2cc(F)c(N3CCCC3)cc21 -8.17%
Cc1c(Cl)cccc1NC(=S)N1CCOCC1 -2.07%
O=C(Nc1c2c(nn1-c1cccc(Cl)c1)CS(=O)(=O)C2)C1CC1 -4.19%
CCNC(=S)Nc1ccc(-c2nc3ccccc3[nH]2)cc1 -10.4%
COc1ccc(NC(=O)c2cn3c(nc4ccccc43)c(C#N)c2C)cc1 -3.66%
CC1CCN(S(=O)(=O)c2ccc3c(c2)c(=O)c(C(=O)N2CCOCC2)cn3C)CC1 -0.29%
Cc1c(CC(=O)N[C@@H](C)C(=O)O)c(=O)oc2c(C)c3occ(-c4ccccc4)c3cc12 9.42%
C=CCN(Cc1nc(-c2ccccc2)no1)C(=O)c1ccc2c(c1)OCO2 1.88%
O=[N+]([O-])c1ccc(/C=N/NC(=S)Nc2ccccc2)o1 18.4%
O=C(/C=C/c1cccc([N+](=O)[O-])c1)NCCSCc1cccc(Cl)c1 -1.04%
CCn1cc(C(=O)O)c(=O)c2cnc(N3CCN(C(=S)NC(=O)c4ccc(F)c(F)c4)CC3)nc21 7.64%
CCCCCCCCCC(=O)N1CCN(c2cc3c(cc2F)c(=O)c(C(=O)O)cn3CC)CC1 6.32%
CCOC(=O)c1sc(N)c(C#N)c1CSc1nnc(C2CC2)n1N 0.84%
COc1cccc2c1OC[C@@H](CO)[C@H]2N(C)C(=O)Nc1ccc(Cl)cc1 -5.57%
Cn1nnnc1SCC1=C(C(=O)O)N2C(=O)C(NC(=O)C3CC3c3ccccc3)C2SC1 (configuration not stated) 5.81%
CO[C@@]1(NC(=O)CSCC#N)C(=O)N2C(C(=O)O)=C(CSc3nnnn3C)CS[C@@H]21 2.92%
COC(=O)C(C)Oc1cc(OC(C)C(=O)OC)c2c(-c3ccccc3)cc(=O)oc2c1 (configuration not stated) -1.83%
c1ccc(-c2ccc(-c3ccccn3)nn2)nc1 17.9%
c1ccc(-c2ccccn2)nc1 1.51%
C[C@H](NC(=O)C1CC(=O)N(c2ccc3c(c2)OCCO3)C1)C(=O)NC1CCCC1 (some centres not stated) -3.6%
CCN(CC)C(=O)COc1ccc(N(C)S(=O)(=O)c2ccc(NC(C)=O)cc2)cc1 -5.37%
COc1cc(-c2nc(N)n[nH]2)cc(OC)c1OC -10.2%
COc1cc(Nc2ncnc(N)n2)cc(OC)c1OC -3.05%
COc1cccc(OCCNc2cc(Cl)ccc2[N+](=O)[O-])c1 6.62%
Cc1ccc(NC(=O)C2(C)Cc3ccccc3C(=O)O2)cc1 (configuration not stated) -8.33%
O=C(CNC(=O)c1ccccc1)Nc1cccc(C(F)(F)F)c1 -8.93%
CC1CCN(CC(=O)Nc2cccc(C(=O)Nc3cccc(C(F)(F)F)c3)c2)CC1 0.24%
O=C1CCN(N=Nc2cccc(Cl)c2)N1 -4.47%
COc1ccc(N2CCN(C(=O)CN(C3CCCCC3)S(C)(=O)=O)CC2)cc1 -3.93%
O=S(=O)(NCc1ccccc1)NCc1ccccc1F -1.32%
O=C(O)c1ccc(CNCc2ccccc2F)cc1 0.78%
Cc1csc(C(=O)O)c1NC(=O)c1c(Cl)cccc1Cl -3.3%
CCn1ccc(=O)c2cc3c(cc21)OCO3 2.11%
CCn1nc(C(=O)N2CCN(Cc3ccc4c(c3)OCO4)CC2)c2ccccc2c1=O -2.79%
CCn1cc(C(=O)N[C@H](C(=O)O)C(C)C)c(=O)c2cc3c(cc21)OCO3 25.9%
CCOC(=O)c1cn(CC)c2cc3c(cc2c1=O)OCO3 7.75%
Cn1c(SCC(=O)NC2CCCCC2)nnc1-c1cc2cc(Cl)ccc2o1 5.87%
CCC(=O)NC(c1cccs1)c1ccc2cccnc2c1O (configuration not stated) 27%
CC(C)CC(=O)NC(c1cccs1)c1ccc2cccnc2c1O (configuration not stated) 9.48%
O=C1OCc2cc(NC(=O)C3CCCO3)ccc21 (configuration not stated) 13.1%
COc1ccc(Cc2nc3ccc(C(=O)N4CCC[C@H]4CO)cc3o2)cc1 -5.77%
COc1ccc2[nH]c3c(=S)nc[nH]c3c2c1 11.1%
COc1ccc2[nH]c3c(Cl)ncnc3c2c1 2%
Cc1cc2[nH]c3ccccc3c2c(C)n1 17.6%
Cc1ccc(C)c2c1[nH]c1ccccc12 -11.2%
Cc1ccc(C2(c3noc(CN(C)Cc4ccccn4)n3)CCCC2)cc1 1.51%
O=C(O)Cn1c(O)c(C2=c3ccccc3=NC2=O)sc1=O 3.25%
COc1cccc(N/C(N)=N/c2nc(C(F)(F)F)cc(C(F)(F)F)n2)c1 -1.8%
O=S1(=O)N=C(N/N=C/c2ccco2)c2ccccc21 11.7%
O=S1(=O)N=C(N/N=C/c2cccs2)c2ccccc21 0.95%
S=c1[nH]c2ccccc2n2c(=S)[nH]nc12 4.88%
O=c1[nH]c2ccccc2n2cnnc12 3.8%
C=CCn1c(SCC(=O)OCC)nc2cc(C(=O)NCc3ccco3)ccc2c1=O -4.98%
CCCn1nc(C(=O)OCC(=O)Nc2cccc(S(N)(=O)=O)c2)c2ccccc2c1=O -1.14%
Nc1c2ccccc2nc2ccccc12 20.8%
Nc1[nH]nc2nc3ccccc3cc12 0.6%
Nc1nc(-c2cccnc2)nn1C(=O)c1ccccc1Cl 0.52%
COc1ccc(-c2csc(NC(=O)COC(=O)c3ccco3)n2)cc1 5.57%
Cc1ccc(C(=O)OCC(=O)NC(=O)c2cccn2C)cc1[N+](=O)[O-] -12.8%
COCCCn1c(Cc2csc(Nc3ccc(F)cc3)n2)nnc1SCC(N)=O 0.4%
COc1ccc(/C(C)=N/NC(=O)CNC(=O)c2ccncc2)cc1 -0.07%
N=c1n(CC(=O)c2ccc([N+](=O)[O-])cc2)c2ccccc2n1Cc1ccccc1 39%
N=c1n(CC(=O)c2ccc([N+](=O)[O-])cc2)c2ccccc2n1Cc1ccc(Cl)cc1 25.9%
Cc1cc(C)n(C(=O)CNC(=O)c2ccc3c(c2)OCCO3)n1 -15.6%
CCO[C@@H]1OC(C(=O)N2CCCCCCC2)=C[C@H](c2cn(C(C)=O)c3ccccc23)[C@H]1CCCO -5.2%
COc1ccc(C)cc1-n1c(-c2ccncc2)n[nH]c1=S -9.19%
Cc1cccc(NC2=CC(=O)CC(C)(C)C2)c1C 2.2%
CC(C(=O)c1ccc(-c2ccccc2)cc1)[n+]1cccc(C(N)=O)c1 (configuration not stated) 2.06%
CC(C(=O)c1ccc(Br)cc1)[n+]1cccc(NC(=O)c2ccccc2)c1 (configuration not stated) -0.32%
O=C(C[n+]1cccc(CNC(=O)c2ccc(OC(F)F)cc2)c1)Nc1ccc(F)cc1 5.04%
O=C(C[n+]1cccc(CNC(=O)c2ccc(OC(F)F)cc2)c1)Nc1cccc(C(F)(F)F)c1 25.3%
CCOc1ccc(C(=O)NCC(=O)N2CCC3CCCCC3C2)cc1OCC (configuration not stated) 7.73%
COc1cc(-c2nnc(SCC(=O)/C(C#N)=C(\C)N)o2)cc(OC)c1OC 0.61%
CCOc1ccc(CCN2C(=O)C(=O)N([C@H](CCCN(C)Cc3ccccc3)CNCc3ccccc3)C[C@@H]2C(C)C)cc1 12.1%
CN(CCCC[C@H](CNCc1ccc(-c2ccccc2)cc1)N1C[C@H](c2ccccc2)N(CCc2ccc(Cl)c(Cl)c2)C(=O)C1=O)Cc1ccc(-c2ccccc2)cc1 8.2%
CCc1ccc(N2C(=O)Nc3ccccc3C2(O)C(=O)N2CCN(c3ccccn3)CC2)cc1 (configuration not stated) 10.3%
Cn1c(CSc2nc3ccccc3s2)nnc1SCC(=O)NCc1ccccn1 -6.01%
O=C1NN(c2ccccc2)C(=O)/C1=C/c1coc2ccccc2c1=O 8.22%
Cc1cc(/C=C2/C(=O)NN(c3ccccc3)C2=O)c(C)n1-c1ccc(O)cc1 -4.21%
